Results from the supplement of paper PMC11732987, “Enantioselective OTUD7B fragment discovery through chemoproteomics screening and high-throughput optimisation” (Communications Chemistry, 2025).

Molecular target: T1, USP22 (UniProt Q9UPT9)
T1 sequence (whole entry): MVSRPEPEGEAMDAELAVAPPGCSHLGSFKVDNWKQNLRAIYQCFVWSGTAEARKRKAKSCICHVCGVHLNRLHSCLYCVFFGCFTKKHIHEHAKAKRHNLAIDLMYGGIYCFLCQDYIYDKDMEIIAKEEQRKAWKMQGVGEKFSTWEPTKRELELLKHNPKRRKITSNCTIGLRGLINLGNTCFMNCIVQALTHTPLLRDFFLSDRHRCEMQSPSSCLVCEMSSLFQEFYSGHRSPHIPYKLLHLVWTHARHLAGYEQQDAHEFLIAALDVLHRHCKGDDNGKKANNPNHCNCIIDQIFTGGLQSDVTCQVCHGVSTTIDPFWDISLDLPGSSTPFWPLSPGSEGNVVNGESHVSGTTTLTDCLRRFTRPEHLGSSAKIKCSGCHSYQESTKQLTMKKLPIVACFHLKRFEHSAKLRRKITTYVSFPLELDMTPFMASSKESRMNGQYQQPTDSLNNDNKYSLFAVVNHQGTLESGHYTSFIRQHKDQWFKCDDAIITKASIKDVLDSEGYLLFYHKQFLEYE
Experiment: log2 ratio of Biotin-Ahx-Ub-VS probe labelling (fragment/DMSO); higher = less target engagement (more negative = stronger competition), active = hit call of the paper (q ≤ 0.05, log2 ratio ≤ -1)
Details: compound concentration: 200 uM; treatment time: 3 h
Description: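 Competitive ABPP in HEK293T cell lysate. Lysates were treated with each chloroacetamide fragment at 200 µM for 3 h, then with Biotin-Ahx-Ub-VS (0.5 µM, 1 h), NeutrAvidin-enriched and analysed by diaPASEF LC-MS/MS. Protein LFQ was median-normalised; average log2 ratio is fragment/DMSO from an unpaired t-test (n=3 treated, n=44 DMSO). Hits: q ≤ 0.05, log2 ratio ≤ -1, unique peptides ≥ 2.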

log2 ratio of Biotin-Ahx-Ub-VS probe labelling, inactive:
O=C(CCl)Nc1ccccc1C(F)(F)F -0.117
COc1ccc(-c2csc(NC(=O)CCl)n2)cc1 -0.229
O=C(CCl)N1CCCCCC1c1ncon1 (stereo not given) -0.0397
O=C(CCl)Nc1nnc(CC(F)(F)F)o1 -0.0202
CC(=O)Nc1ccc(NC(=O)CCl)cc1 -0.0522
CC(NC(=O)CCl)c1csc(-c2ccccc2)n1.Cl (stereo not given) -0.723
Cc1cccc(C(CNC(=O)CCl)N2CCOCC2)c1.Cl (stereo not given) -0.00636
Cc1conc1C1CN(C(=O)CCl)C1 -0.421
Cc1ccc(C)c(NC(=O)CCl)c1 -0.27
CS(=O)(=O)c1ccc(CNC(=O)CCl)cc1 -0.163
O=C(CCl)NC1CCS(=O)(=O)c2ccccc21 (stereo not given) -0.0769
O=C(CCl)N1CCC(C(=O)N2CCCCCC2)CC1 -0.145
O=C(CCl)N1CCc2ccccc2C(O)C1 (stereo not given) -0.345
Cc1ncc2c(n1)CCN(C(=O)CCl)C2 -0.119
Cc1ccc(CN(C)C(=O)CCl)o1 -0.454
O=C(CCl)NCCc1cccc2ccccc12 -0.385
O=C(CCl)N1CCCCC12CCOCC2 -0.332
O=C(CCl)Nc1cccc(C(=O)N2CCSCC2)c1 -0.0474
Cc1ccc(CC(CO)CNC(=O)CCl)cc1 (stereo not given) -0.0764
O=C(CCl)NC1CCN(C(=O)C2CCCCC2)CC1 0.324
Cl.O=C(CCl)N1CC(c2ccc(Br)cn2)C1 -0.346
COc1ccc(Cl)cc1NC(=O)CCl -0.388
O=C(CCl)N1CCc2nc[nH]c2C1c1ccc(Cl)cc1 (stereo not given) 0.00421
O=C(CCl)NCc1ccc2c(c1)OCO2 -0.126
O=C(CCl)N1CCN(C(=O)Nc2ccccc2)CC1 0.14
NC(=O)C1CCCN(C(=O)CCl)C1 (stereo not given) 0.245
Cc1n[nH]c(=O)c2c(NC(=O)CCl)oc(C)c12 -0.281
O=C(CCl)Nc1cc2c(cc1Cl)OCCCO2 0.133
O=C(CCl)N(Cc1ccsc1)C1CC1 0.255
Cc1ccc(CC(NC(=O)CCl)c2ccccn2)cc1.Cl (stereo not given) -0.153
O=C(CCl)N1CCC(C(O)c2ccc(F)cc2)CC1 (stereo not given) 0.13
O=C(CCl)N1CCCC2CCCCC21 (stereo not given) -0.0228
Cc1ccc(CNC(=O)CCl)nc1C.Cl 0.00229
O=C(CCl)N1CCC2(CCC(O)CC2)CC1 -0.145
O=C(O)C1Cc2ccccc2CN1C(=O)CCl (stereo not given) 0.112
O=C(CCl)N1CCN(c2nc3ccccc3o2)CC1 0.146
O=C(CCl)N1CCOCCC1c1ccccc1 (stereo not given) 0.147
O=C(CCl)N1CCOC2(CCC2)CC1 -0.382
CN(C)S(=O)(=O)c1ccccc1CNC(=O)CCl -0.12
COc1ccccc1C(C)NC(=O)CCl (stereo not given) -0.46
